# From PubChem
# PI5P4Ka inh – inhibitors of human PI5P4K alpha | PI5P4Kalpha enzyme, ADP-Glo luminescence, 60 min; active compounds read low | max response, % | hit rate 1.2% among 330,000; active = max response of -50% or lower; inconclusive = between -30% and -50%; inactive = -30% or higher; also: value at the top dose of about 77 µM; % is scaled to controls: 0 for no effect and ±100 for the full control effect
#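 ADP-Glo luminescence end-point read after a 60 min room-temperature kinase reaction of PI5P4Kalpha plus substrate, initiated with ATP at 5 microM final. Buffer: 0.038 M HEPES pH 7.4, EGTA, 0.1% CHAPS, 5% DMSO.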
# POLH inh – DNA polymerase eta (human) inhibition; Q9Y253; recombinant Pol eta, fluorescent DNA replication assay; Potency, µM (series often up to 114 µM), for inactives: at the top dose activity change, negative = inhibition, most hits filed as inhibitors; hit rate 1.2% among 390,000; AID 588591; also: potency is read from the fitted curve at half-maximal effect; % is scaled to controls: 0 for no effect and ±100 for the full control effect
#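 Fluorescent replication assay: 50 nM final substrate added after a 15 min room-temperature compound preincubation with 10 nM enzyme. Signal taken at 0 min and again at 10 min.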
# Pol beta inh – DNA polymerase beta (human) inhibition | P06746 | Pol beta primer extension/strand displacement, fluorescence kinetic | Potency, µM (doses to about 114 µM), inactives show at the highest dose activity change, negative = inhibition, usual class: inhibitors | hit rate 1.3% among 340,000; also: potency is read from the fitted curve at half-maximal effect; % is scaled to controls: 0 for no effect and ±100 for the full control effect
#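 Pol beta (10 nM) and compounds were preincubated 15 min at room temperature, then 50 nM substrate (final) started primer extension/strand displacement. Reads were taken at 0 and 10 min; concentration-response data were fitted to a four-parameter Hill equation.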
# Pol kappa inh – inhibitors of human DNA polymerase kappa. Q9UBT6. purified Pol kappa, fluorescent DNA synthesis assay, 10 min. Potency, µM (top dose mostly 107 µM), for inactives: at the highest dose activity, negative = inhibition, actives largely listed as inhibitors. hit rate 0.53% among 400,000; also: potency is read from the fitted curve at half-maximal effect; % is scaled to controls: 0 for no effect and ±100 for the full control effect
#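 Here, compound and 10 nM enzyme are combined for 15 min at room temperature; adding 50 nM substrate (final) starts DNA synthesis, tracked by fluorescence at 0 and 10 min against buffer-only wells.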
# Pol iota inh – DNA polymerase iota (human) inhibition | Q9UNA4 | Pol iota fluorescent replication assay, 10 min | Potency, µM (highest dose often 115 µM), for the others: at the top dose activity, negative = inhibition, usual class: inhibitors | hit rate 1% among 390,000; also: potency is read from the fitted curve at half-maximal effect
#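 Fluorescent replication assay read twice, at 0 min and 10 min after adding 50 nM (final) substrate. Enzyme (10 nM) and compounds were first incubated 15 min at room temperature; enzyme-free buffer wells were negative controls.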
# WRN helicase inh – blocks human WRN helicase; hit rate 0.46% among 360,000; Potency, µM (top dose mostly 114 µM), inactives show at the highest dose activity change, negative = inhibition, usual class: inhibitors; AID 651768; Q14191; WRN helicase unwinding, fluorescent forked duplex, kinetic; also: potency is read from the fitted curve at half-maximal effect; % is scaled to controls: 0 for no effect and ±100 for the full control effect; nearly all actives have a fitted effect of over 55% in size
#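 Fluorescence dequenching readout, ex 525 nm/em 598 nm, kinetic mode: forked duplex DNA (100 nM final) with adjacent fluorophore and quencher unwound by WRN (20 nM final) with 2 mM ATP. Compound preincubation 15 min, room temperature.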
# Starred values were filed as active, the others as inactive; ? = inconclusive; · = no result shown; [ ] = dose if it differs, or a comment. Hits are enriched below; roughly 2.8% of the tested compounds scored in any of these assays. Unless noted, calls follow the shape of the dose curve; as a rule, active = well fitted curve in the direction sought with a large enough effect; inconclusive = small, poorly fitted or top-dose-only effect, or another doubt; inactive = no such curve, though single readings can be large; an effect the other way counts as inactive or inconclusive.
SMILES,PI5P4Ka inh,POLH inh,Pol beta inh,Pol kappa inh,Pol iota inh,WRN helicase inh
CCN(CC)CCNC(=O)Cn1nc(C)c2c(C)n(-c3ccccc3)nc2c1=O,·,-10.6%,0.8%,-1.6%,?,·
O=[N+]([O-])c1cccc(/C=N\N=C2c3ccccc3-c3ccccc32)c1O,-53.9*,2.0%,-1.2%,-6.5%,-12.1%,-0.1%
Cc1cc2c(n1-c1ccc(C(=O)O)cc1)CCCCC2,·,·,2.51µM*,·,·,·
COc1ccc(C2Nc3ccccc3C(=O)N2Cc2ccco2)cc1COc1c(C)cccc1C (stereo unspecified),·,·,·,-15.6%,25.1µM*,·
COc1cc(Cl)c(NC2=CC(=O)C(=O)c3ccccc32)c(OC)c1,-7.2,56.2µM*,·,-0.8%,?,7.7%
COc1cc(-c2nc3ccccn3c2/N=C/c2cc(OC)c(O)cc2Cl)ccc1O,?,?,25.1µM*,?,?,-20.9%
CC(=O)c1cccc(NC(=O)c2cccn2-c2nnc(N3CCCCC3)s2)c1,·,-5.2%,-26.6%,-15.5%,?,·
CC(=O)c1c(C)oc2c(Br)cc(NS(=O)(=O)c3ccc(Br)cc3)cc12,·,-25.4%,?,-2.6%[60.1 µM],79.4µM*,·
COc1cc(-c2nnc(SCCOc3cc(C)cc(C)c3)o2)cc(OC)c1OC,·,-18.6%,50.1µM*,-11.1%,-17.7%,·
O=C1C2CC=C(Cl)CC2C(=O)N1CN(Cc1ccco1)CN1C(=O)C2CC=C(Cl)CC2C1=O (stereo unspecified),-0.2,?,35.5µM*,-3.5%,?,-17.3%
O=C(C=Cc1ccccc1)c1cc(Br)ccc1O,1.9,-18.5%,·,-9.5%,75.1%,-18.5%
Cc1cc(Cl)ccc1Oc1ccc(C(N)=O)cc1[N+](=O)[O-],8.9,-16.5%,?,-12.0%,13.9%,4.3%
Cc1nn(C(C)C(=O)NCc2ccccc2F)c(=O)c2nn(-c3ccccc3)c(C)c12 (stereo unspecified),10.4,-18.8%,-23.8%,-11.5%,41.8%,1.7%[57.1 µM]
NNC(=O)c1cc2ccccc2cc1O,-52.4*,-16.8%,19.4%,-19.3%,-7.5%,-8.1%
CCc1ccc(NS(=O)(=O)c2ccc3[nH]cc(C(=O)N4CCc5ccccc54)c(=O)c3c2)cc1,-22.0,?,17.8µM*,?,-65.2%,-18.5%
Cc1ccc2[nH]c(O)c(N=NC(=O)c3ccc(NS(=O)(=O)c4cccs4)cc3)c2c1,-56.2*,22.4µM*,2.6%,-10.7%,?,-30.9%[57.1 µM]
C#CCOCCOCCOCCNc1nc(N2CCN(C(=O)CCCCCCCCCCNC(=O)[C@H](CCCCN)n3cc(C[C@@H](C)CC)nn3)CC2)nc(N2CCN(C(=O)CCCCCCCCCCNC(=O)[C@H](CCCCN)n3cc(C[C@@H](C)CC)nn3)CC2)n1,-51.7*,79.4µM*,·,-2.6%,20.3%,50.1µM*
COc1ccc([C@@H]2C=C(C(=O)O)O[C@H](OCCCCO)C2)cc1,-0.5,-19.0%,15.4%,-3.7%,23.6%,3.2%
CCCCCCCCCCCCCCCC(=O)OCC(O)C1OC(=O)C(O)=C1O (stereo unspecified),·,·,·,14.1µM*,·,·
CCOC(=O)c1ccccc1NC(=O)CCOc1ccccc1,·,13.1%,-0.2%,2.0%,0.4%,·
OCC1(CCc2ccccc2)CCN(Cc2cccn2-c2cccnc2)CC1,12.9,-1.3%,0.9%,-12.5%,-2.1%,-1.4%[57.1 µM]
CC(C)CCNC(=O)CN(Cc1ccco1)C(=O)c1snc(C(N)=O)c1N,-1.3,8.2%,37.5%,-0.6%,63.4%,-11.8%
CCCCSc1n[nH]c(=S)c2nc[nH]c12,-62.6*,-11.1%,·,-9.3%,?,-6.1%
CCC1(OC(=O)CN(C)C)C(=O)OCc2c1cc1n(c2=O)Cc2cc3c(N)cccc3nc2-1 (stereo unspecified),-2.4,7.94µM*,·,?,8.91µM*,?
CCn1ccnc1CN(C)Cc1nc(Cc2cccc(C(F)(F)F)c2)no1,6.6,-19.3%,-1.3%,3.0%,31.0%,-14.2%[57.1 µM]
SMILES,PI5P4Ka inh,POLH inh,Pol beta inh,Pol kappa inh,Pol iota inh,WRN helicase inh
CN(C)C(=O)c1cccc(-c2cnc3cccnn23)c1,-2.1,·,·,·,·,-3.8%
Cc1c(Br)c(=O)oc2c(Br)c(O)ccc12,-21.2,-11.7%,0.3%,-24.1%,161.9%,-4.1%
CCNc1nc(NCC)n2c(SCC(=O)Nc3ccc(OC)c(OC)c3)nnc2n1,-11.8,?,·,-25.3%,3.0%,-10.7%
COc1ccc(CNC(=O)CCCc2nnc3n(CCC(C)C)c(=O)c4sccc4n23)cc1,·,-20.8%,-6.2%,5.6%,18.8%,·
CCOC(=O)C1C(=O)C=C(/C=C/c2ccc(N(C)C)cc2)CC1c1ccccc1 (stereo unspecified),0.7,-28.7%,1.0%,-9.7%,?,50.1µM*
Cc1sc2c(c1C)c(=O)n(-c1ccc(Cl)cc1)c(=O)n2Cc1cc(=O)n2cc(Br)ccc2n1,·,-10.3%,-9.1%,-7.3%,-9.8%,·
COc1ccc(NC(=O)CSc2ncnc3sc(C)cc23)cc1,-0.1,-13.0%,28.7%,-12.8%,45.6%,-7.1%
O/N=C1/CCc2cccc3cccc1c23,·,-1.2%,-1.5%,-9.4%,-14.4%,-16.0%
CCOc1ccc(Nc2n[nH]c(=S)s2)cc1,-76.4*,-8.0%,12.4%[57.1 µM],-8.9%,3.8%,-7.8%
Cc1ccc(NC2=CC(=O)C(=O)c3ccccc32)c(C)c1,4.0,-31.1%,·,0.7%,43.6%,0.9%
O=C(CSc1oc(-c2ccco2)nc1S(=O)(=O)c1ccc(Br)cc1)c1ccc(Cl)cc1,·,-3.3%,11.6%,?,89.1µM*,·
N#CC1=C(N)SC(N)=C(C#N)C1c1c(Cl)cccc1Cl,-65.2*,-20.7%,-4.6%,-13.0%,?,-11.4%
COc1ccc(N2CCN(c3cncc(C)n3)CC2)cc1,1.6,·,·,·,·,-2.9%
COC(=O)c1c(NC(=O)CN2C(=O)NC3(CCC(C)CC3)C2=O)sc2c1CCC2 (stereo unspecified),4.0,3.2%,·,-13.4%,?,-0.9%
COc1ccc(-n2nc(C(=O)Nc3cc(C)ccn3)c3c4ccccc4n(C)c3c2=O)cc1Cl,·,-8.4%,-0.5%,3.3%,-16.2%,·
CN(C)/C=C/C(=O)c1ccc2noc(-c3ccccc3)c2c1,-69.6*,?,?,-18.4%,79.4µM*,1.9%[11.6 µM]
COC(=O)CCCC1=CC2=CC(=O)C(C)(OC(=O)c3cccs3)C(=O)C2=CN1CCCOC(C)C (stereo unspecified),2.0,-16.9%,15.8%,-3.8%,25.1µM*,4.0%
CCOc1ccc(C2=Nn3c(nnc3-c3ccccc3OC)SC2)cc1,1.8,1.6%,-0.5%,-4.7%,20.3%,-12.1%
COc1ccc2c(C)nc(N/C(N)=N/S(=O)(=O)c3ccc(C)cc3)nc2c1,1.2,-4.0%,-0.1%,-10.9%,89.1µM*,-1.9%
Cc1ccccc1-c1cccc([C@@H]2C[C@H]3[C@H](CON3C)CN2C(=O)CCc2ccccc2)c1,5.4,-8.4%,·,-1.2%,8.9%,-7.6%
Cc1ccc(NC(=O)CSCc2ccco2)cc1,-2.5,-10.9%,-1.0%,-13.4%,59.6%,-6.1%
